IL1B secr inh – inhibitors of inflammasome signaling (IL-1 beta secretion); hit rate 4.7% among 360,000; THP-1 LPS/ATP IL-1B secretion, AlphaLISA, 16 h; hits give low values; AID 743279; activity change, % at 57.5 µM; in the data active = activity change below about -50%; inconclusive = mostly about -30% to -49%; also: % is scaled to controls: 0 for no effect and ±100 for the full control effect
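Secreted IL-1B measured by AlphaLISA bead assay after 16 h compound exposure of THP-1 cells; compounds (final up to 57.5 uM) added 1 h before LPS (250 ng/mL) and ATP (1.25 mM) stimulation; lower signal means less secretion.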
TDP1 cell CPT – DT40-hTDP1 cell growth loss with CPT | AID 686979 | chicken DT40 Tdp1-/-;hTDP1 cells + 20 nM CPT, ATP luminescence, 48 h | Potency, µM (doses to about 46.2 µM), without a hit: at the highest dose activity change, negative = growth inhibition, actives largely listed as inhibitors | hit rate 12% among 420,000; also: potency is read from the fitted curve at half-maximal effect; % is scaled to controls: 0 for no effect and ±100 for the full control effect; nearly all actives have a fitted effect of over 55% in size
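Chicken DT40 Tdp1-/- cells complemented with human TDP1, 400 cells/well, exposed to compounds plus 20 nM camptothecin for at least 48 h at 37 C; viability read as ATP content by CellTiter-Glo luminescence.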
HepG2 viability – kills HepG2 cells in TGF-b inhibitor counter-screen | HepG2 CAGA-GFP viability, ATP luminescence, 18 h | Potency, µM (titrated, usually from 46.1 µM), inactives show at the highest dose activity change, negative = cytotoxicity, hits mostly cytotoxic | hit rate 0.76% among 410,000; also: potency is read from the fitted curve at half-maximal effect
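CellTiter-Glo luminescence gave cytotoxicity after 18 hours at 37 degrees C. The cells were HepG2 CAGA-GFP in 1% FBS DMEM, stimulated with 500 pg/mL TGF-beta after compound addition. %Activity was normalised to no-cell wells (complete cell-killing) and DMSO (no toxicity), and curves were fitted and classified.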
TDP1 block – inhibitors of human tyrosyl-DNA phosphodiesterase TDP1 | Q9NUW8 | recombinant TDP1, AlphaScreen DNA substrate cleavage | Potency, µM (doses to about 130 µM), for inactives: at the top dose activity change, negative = inhibition, hits mostly inhibitors | hit rate 0.28% among 350,000 | AID 485290; also: potency is read from the fitted curve at half-maximal effect; % is scaled to controls: 0 for no effect and ±100 for the full control effect; nearly all actives have a fitted effect of over 40% in size
Target sequence (Q9NUW8 whole entry, looked up): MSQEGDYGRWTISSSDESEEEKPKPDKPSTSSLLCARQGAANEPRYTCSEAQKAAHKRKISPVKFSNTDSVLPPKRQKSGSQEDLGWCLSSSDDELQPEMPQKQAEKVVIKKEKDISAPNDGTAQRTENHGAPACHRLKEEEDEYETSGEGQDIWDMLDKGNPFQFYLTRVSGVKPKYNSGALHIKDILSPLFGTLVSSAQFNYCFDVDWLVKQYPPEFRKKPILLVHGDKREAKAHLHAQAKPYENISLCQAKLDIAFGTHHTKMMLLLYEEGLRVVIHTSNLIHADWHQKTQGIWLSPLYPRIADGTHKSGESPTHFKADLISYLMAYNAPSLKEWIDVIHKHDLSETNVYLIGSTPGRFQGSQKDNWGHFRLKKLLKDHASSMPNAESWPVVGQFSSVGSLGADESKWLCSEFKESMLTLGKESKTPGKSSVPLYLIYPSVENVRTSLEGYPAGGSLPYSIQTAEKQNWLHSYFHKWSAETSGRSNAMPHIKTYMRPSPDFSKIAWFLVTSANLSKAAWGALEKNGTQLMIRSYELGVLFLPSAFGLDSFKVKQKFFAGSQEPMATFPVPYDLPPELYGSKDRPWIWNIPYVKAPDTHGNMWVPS
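AlphaScreen read-out: signal falls as enzyme removes the 3' tyrosine-FITC from a 5'-biotinylated DNA oligo (15 nM, 5 min, RT). Enzyme was E. coli-made recombinant Tdp1 at 1 nM, exposed to compound for 15 min beforehand; beads 10 ug/ml, 10 min.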
DT40 TDP1 no CPT – qHTS for Inhibitors of human tyrosyl-DNA phosphodiesterase 1 (TDP1): qHTS in cells in absence of CPT; DT40 Tdp1-/- hTDP1 cells, no CPT, ATP luminescence, 48 h; Potency, µM (highest dose often 46.2 µM), inactives show at the top dose activity change, negative = growth inhibition, hits mostly inhibitors; hit rate 15% among 420,000; AID 686978, 2013; also: potency is read from the fitted curve at half-maximal effect; % is scaled to controls: 0 for no effect and ±100 for the full control effect; nearly all actives have a fitted effect of over 55% in size
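Stably hTDP1-transfected Tdp1-null chicken DT40 cells were treated with library compounds minus camptothecin and grown for at least 48 hr at 37 °C, after which cellular ATP was quantified by luminescence.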
TGFb SMAD3 inh – TGF-b pathway inhibition. hit rate 1.2% among 410,000. AID 588855. Potency, µM (series often up to 46.1 µM), inactives show at the highest dose activity, negative = inhibition, actives largely listed as inhibitors. HepG2 CAGA-GFP TGF-b/SMAD3 reporter, GFP fluorescence, 18 h; TGF-beta stimulated, 500 pg/mL final; also: potency is read from the fitted curve at half-maximal effect; % is scaled to controls: 0 for no effect and ±100 for the full control effect; nearly all actives have a fitted effect of over 65% in size
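Cell-based qHTS in HEPG2 carrying a CAGA-GFP Smad reporter; compounds added before 500 pg/mL final TGF-beta, 18 h incubation at 37 degrees C, GFP fluorescence quantified per cell by imaging cytometry.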
Starred values were filed as active, the others as inactive; i = inactive; ? = inconclusive; . = no result given; [ ] = another dose, or the depositor's remark. The list is not random: actives were taken first. Their share in the collection is about 19%. Unless noted, calls follow the shape of the dose curve; as a rule, active = well fitted curve in the direction sought with a large enough effect; inconclusive = small, poorly fitted or top-dose-only effect, or another doubt; inactive = no such curve, though single readings can be large; an effect the other way counts as inactive or inconclusive.

SMILES	IL1B secr inh	TDP1 cell CPT	HepG2 viability	TDP1 block	DT40 TDP1 no CPT	TGFb SMAD3 inh
CCc1nnc(NC(=O)CSc2nc(-c3ccccc3)cc(-c3ccc(OC)cc3)c2C#N)s1	7.4	23.1µM*	24.5%	2.3%	20.6µM*	1.9%
COc1cc(S(=O)(=O)NCc2ccc(F)cc2)ccc1-n1cnnn1	9.6	-18.5%	4.5%	.	-9.9%	22.1%
O=C(NCc1ccccc1Cl)C1CCCN(c2ncnc3c2nc2n3CCCCC2)C1 (centres undefined)	-19.6	?	-26.9%	1.5%	?	-22.2%
CCOC(=O)c1nn(-c2ccc(C)c(C)c2)c(=O)c2c(N)scc12	1.7	20.6µM*	-19.3%	3.1%	?	2.5%
C=Cc1cc2c(s1)c1cnn(Cc3ccccc3F)c(=O)c1n2C	.	.	.	-2.0%	.	.
C=CC[C@@H]1C=C[C@H](O/N=C(\C)CCN2CCc3nc(CC)c(CC)cc3C2)[C@H](CO)O1	.	.	.	6.9%[21 µM]	.	.
O=C(NC(NCc1cccnc1)C(Cl)(Cl)Cl)c1cccc2ccccc12 (centres undefined)	16.4	?	-1.6%	1.8%	14.6µM*	?
CC1(C)CC2CC(C)(CN2C(=O)c2cc(-c3ccccc3O)on2)C1 (centres undefined)	21.3	?	6.9%	7.4%	13µM*	0.9%
O=C(N/N=C/c1ccc(N2CCOCC2)cc1)C1COc2ccccc2O1 (centres undefined)	0.0	-7.7%	-3.4%	3.7%	-5.9%	6.8%
Cc1onc(-c2ccccc2Cl)c1C(=O)NCCn1c(C)cc2ccccc21	-9.8	?	-11.6%	.	29.1µM*	-0.9%
CCOc1ccc2oc(C(=O)N3CCCN(C)CC3)c(C)c2c1	-5.3	-14.3%	-17.6%	-0.1%	?	10.6%
COc1ccccc1N=C1SC(C(=O)Nc2ccccc2OC)CC(=O)N1C (centres undefined)	.	1.7%	-4.5%	-1.3%[12.3 µM]	-12.7%	-26.4%
CCOc1ccc(CCn2c3c(c(=O)[nH]c2=O)C(NC(=O)c2cccc(F)c2)(C(F)(F)F)C(=O)N3)cc1OCC (centres undefined)	.	6.1%	-19.9%	0.6%	9.1%	0.8%
Cc1cc(C)nc(N2CCCC(C(=O)NCCc3ccc(F)cc3)C2)n1 (centres undefined)	-6.6	-7.0%	-6.6%	5.9%	-2.6%	12.8%
COC(=O)c1ccccc1NC(=O)CCCn1nc(C)c2sc3ccccc3c2c1=O	.	-19.2%	-5.2%	-5.7%	?	19.7%
COC(=O)CCSc1cc(NCCOC(C)=O)c([N+](=O)[O-])c2nonc12	-97.3*	11.2µM*	-75.0%	2.6%	17.8µM*	?
COC(=O)[C@H]1C[C@H]2[C@@H]3CC[C@H]4C[C@@H](OC)CC[C@]4(C)[C@H]3CC[C@]2(C)[C@@]2(CCCO2)O1	-3.9	?	-8.6%	.	16.4µM*	6.0%
O=C(Nc1ccc([N+](=O)[O-])cc1Cl)c1ccccc1O	.	3.16µM*	-34.7%	1.1%	3.16µM*	?
CCN(CCCNc1ncnc2nc[nH]c12)c1cccc(C)c1	40.1	18.4µM*	-22.4%	7.6%	?	?
CCOc1ccc(CC(=O)NCc2ccc3c(c2)CCN3C(C)=O)cc1OCC	.	4.8%	-7.7%	-3.4%	-3.3%	0.0%
CCOCN(C(=O)CSc1nc2ccccc2[nH]1)c1c(C)cccc1CC	.	14.6µM*	-43.5%	.	23.1µM*	-40.0%
COc1cccc(-n2c(SCC(=O)Nc3ccc4c(c3)OCO4)nc3c([nH]c4ccccc43)c2=O)c1	.	-22.0%	-5.8%	7.7%	-28.9%	1.1%
CCO[C@H]1OC(C(=O)N2CCN(Cc3ccc4c(c3)OCO4)CC2)=C[C@@H](c2ccc(C(F)(F)F)cc2)[C@@H]1CCCO	-76.7*	18.4µM*	-21.1%	3.8%	23.1µM*	?
COc1cc2c(cc1OC)CN(S(=O)(=O)/C=C/c1ccccc1)CC2	-10.9	11.0%	-8.7%	.	-23.1%	-9.7%
O=C(Cn1cnc2c(OCc3ccccc3)ncnc21)NCc1ccc2[nH]ccc2c1	6.8	?	-40.2%	-4.8%	16.4µM*	-2.8%
SMILES	IL1B secr inh	TDP1 cell CPT	HepG2 viability	TDP1 block	DT40 TDP1 no CPT	TGFb SMAD3 inh
CC1CCN(S(=O)(=O)N2CCCC(C(=O)NCc3ccc(F)cc3)C2)CC1 (centres undefined)	-23.7	?	0.9%	2.5%	?	-16.0%
CC1CN(C(=O)COC(=O)/C=C/c2ccc(C(F)(F)F)cc2)CC(C)O1 (centres undefined)	-0.9	-2.3%	10.3%	1.1%	3.3%	2.4%
O=C(Nc1cc(OC(=O)C(F)(F)F)c2nonc2c1OC(=O)C(F)(F)F)C(F)(F)F	.	10µM*	-77.9%	5.8%	11.2µM*	?
CC(NC(=O)C12CC3CC(CC(C3)C1)C2)C(=O)NN=Cc1ccc([N+](=O)[O-])o1 (centres undefined)	?	?	-94.3%	2.1%	?	?
Cc1ccn2c(=O)c(C(=O)NC(C)c3ccccc3)c(O)nc2c1 (centres undefined)	.	?	-3.3%	5.9%	23.1µM*	-5.5%
Cc1cccc(NS(=O)(=O)c2ccc3c(c2)CCN3C(=O)C2CCC2)c1	.	18.4µM*	-17.7%	0.0%	18.4µM*	?
Cc1ccc2c(c1)c1c(c(=O)n(-c3cccc(Cl)c3)c(=O)n1C)n2C	.	?	-0.3%	5.6%	-27.2%	-1.3%
COc1ccc(-c2nc(CCNC(=O)c3cc(OC)c(OC)c(OC)c3)cs2)cc1	.	13µM*	-2.8%	-1.1%	13µM*	?
Cc1ccc(Oc2nc3c(C)cccn3c(=O)c2/C=C(\C#N)C(N)=O)cc1	?	?	0.9%	-2.5%	13µM*	2.3%
COc1ccc(-c2nc3cnc(N4CCOCC4)nc3n(C3CC3)c2=O)cc1	.	12.0%	.	.	14.3%	.
Cn1c(=O)c2c(nc(NCCc3ccccc3)n2CC(=O)NCCc2ccccc2)n(C)c1=O	-6.3	-1.6%	-3.5%	4.1%	5.1%	-0.2%
N#C/C(=C(/O)COC(=O)COc1cccc(Br)c1)c1nc2ccccc2[nH]1	131.2	?	-42.1%	.	-12.5%	?
CCc1ccccc1NC(=O)COc1cccc(-n2cnnn2)c1	-3.2	-1.2%	-2.9%	14.6%[0.0935 µM]	-29.0%	-2.6%
CCOc1ccc(NC(=O)c2c(NCc3cccs3)sc3c2CCCCC3)cc1	.	?	-15.9%	2.8%	23.1µM*	?
Cn1c(CO)cnc1S(=O)(=O)Cc1c(Cl)cccc1Cl	3.6	?	4.8%	.	18.4%	0.0%
CCc1ccc2cc(F)cc(F)c2n1	-5.3	-1.0%	8.4%	.	3.9%	-2.7%
Cc1cc2c(cc1S(=O)(=O)NCc1ccc(N(C)C)cc1)OCC(=O)N2	-11.1	-1.8%	-2.9%	3.9%	-3.5%	7.0%
